Laboratory results: PubChem BioAssay AID2216 (Broad Institute, 2009)
Among all 300,000 compounds or so, about 3,300 (1.1%) were called active. Inconclusive results (about 6%) are left out.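 Rule for the calls: active = more than half of the replicate wells show a fall in the fluorescence ratio signal beyond about 16% (limit read from the data, passing the limit was not always enough); inconclusive = exactly half of the replicate wells pass the set limit; inactive = fewer than half of replicates pass the limit.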 For the sample, actives were picked, then their nearest neighbours and some compounds at random.

What follows are molecules tested on Ran GTPase (GTP-bound) - importin-beta complex (assay: inhibitors of RanGTP-importin-beta interaction, primary screen, biochemical, FRET, CFP-Ran, YFP-importin-beta, homogeneous (AID 2216;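 note: 0% = DMSO wells and 100% = Ran loaded with GDP instead of GTP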)). Details: cell-free CFP-Ran/YFP-importin-beta FRET ratio; hits give high values; concentration not given here.

Row | SMILES | inhibition
1 | Cc1cc(Nc2ccccc2)n(CCC#N)n1 | 64.2% (active)
2 | Cc1cc(O)cc(O)c1C(=O)Cc1cnn(-c2ccccc2)c1 | 0.165% (inactive)
3 | CC(=O)NCC(=O)N1CCC(n2nccc2NC(=O)CCCc2ccccc2)CC1 | -2.9% (inactive)
4 | NC(=O)c1cc2ccccc2o/c1=N/NC(=O)c1cccc(F)c1 | -7.02% (inactive)
5 | COc1ccc2nc(N3CCCC(O)C3)c(C#N)cc2c1 (stereo not given) | 57.2% (active)
6 | COc1ccc(C(=O)CC(=O)c2ccc(C)cc2)c(O)c1 | 2.86% (inactive)
7 | Cc1ccc(C(=O)NNC(=O)c2ccncc2)cc1S(=O)(=O)N1CCCCC1 | -4.29% (inactive)
8 | CCCCCCc1ccc(O)cc1O | -0.89% (inactive)
9 | Cc1nc(-c2ccc(F)cc2)c(CC(=O)Nc2cc(S(=O)(=O)N3CCCCC3)ccc2C)s1 | 1.23% (inactive)
10 | OCCNCc1cccc(OCc2ccccc2Cl)c1 | 17.6% (active)
11 | O=C1CN(C(=O)COc2c(Cl)cccc2Cl)c2ccccc2N1 | 0.217% (inactive)
12 | COc1ccc(CCNC(=O)C(=O)NCC2CCCN2S(=O)(=O)c2cccs2)cc1OC (stereo not given) | -2.95% (inactive)
13 | CCC1CCC/C1=N\NC(=O)c1ccc(Cl)cc1 (stereo not given) | -0.716% (inactive)
14 | COc1cccc(/C=C/C(=O)OCC(=O)N2CCCc3ccccc32)c1 | 3.35% (inactive)
15 | COC(=O)C1=C(C)N(C)C(=S)NC1c1ccccc1 (stereo not given) | 4.45% (inactive)
16 | CCOC(=O)CCCN1CC(O)=C(c2nc3ccccc3s2)C1=N | -2.49% (inactive)
17 | O=[N+]([O-])c1ncc(Br)cc1Nc1ccccc1 | 6.49% (inactive)
18 | COc1ccc(NS(=O)(=O)c2ccc(C)c(C(=O)N(C)Cc3ccc(OC)cc3OC)c2)cc1 | -0.0635% (inactive)
19 | CC(=O)c1ccc(NC(=O)CSC(=S)N2CCCC2)cc1 | -0.968% (inactive)
20 | O=S(=O)(NCCCc1ccccc1)c1ccc(Br)cc1 | -1.87% (inactive)
21 | Cc1ccc(-n2c(SCC(=O)N3CCC(C(=O)O)CC3)nc3ccccc3c2=O)cc1C | -0.912% (inactive)
22 | COc1ccc(NC(=O)CN(C)C(=O)c2n[nH]c3ccccc23)cc1 | -0.623% (inactive)
23 | CCc1cccc(C)c1NC(=O)COC(=O)CNC(=O)c1cccs1 | 0.115% (inactive)
24 | CCCn1nc(NC(=O)C(C)C)c2cc3cc(OC)ccc3nc21 | 57.9% (active)
25 | Cc1ccc(S(=O)(=O)CCC(=O)OCC(=O)N(C)C2CCS(=O)(=O)C2)cc1 (stereo not given) | -1.57% (inactive)
